Bioassay records (PubChem BioAssay)
The list is not random: actives were taken first. Their share in the collection is about 2.4%.
TMEM16A inh – mouse TMEM16A channel inhibition, primary screen | Q8BHY3 | HEK293 TMEM16A/YFP iodide influx fluorescence, ionomycin | normalized B-score (activity score, 25-100; higher = stronger inhibition) at 10 µM | actives 1.2% (n = 310,000) | AID 588511;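 active = ratio plate-corrected score three or more library SD toward inhibition, starting fluorescence score within five deviations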;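 note: score derived from kinetic fluorescence span divided by baseline fluorescence per well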
Cardiac RTF inh – cardiac RTF calcium desensitization. P19429+P45379. IANBD-labeled cardiac RTF, Ca2+ fluorescence. inhibition, % at 7.15 µM. actives 0.12% (n = 340,000);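 active = inhibition above the mean inhibition of all tested compounds plus 3 SD, cut at about 17% in these data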;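 note: assay run at fixed EC70 calcium of 1.6 mM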
CRFR2-BP antag – CRF-BP/CRF-R2 complex antagonism | actives 0.59% (n = 350,000) | inhibition, % at 11.8 µM | HEK293 CRF-R2/CRF-BP, CRF-induced calcium fluorescence;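 active = inhibition of the ligand-induced calcium signal above about 50% at the single tested concentration, limit read from the data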
RTF Ca sens act – cardiac RTF calcium sensitization | IANBD-labeled TnC RTF fluorescence at EC20 calcium; 0% EC20 calcium, 100% full calcium | activation, % at 7.2 µM | actives 0.24% (n = 340,000) | P19429+P45379 | AID 493008;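 active = activation above the mean over all tested compounds plus 3 SD, cut at about 30% in these data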;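 note: rise in fluorescence read as greater calcium sensitivity of cardiac thin filaments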
TMEM16A act – activates or potentiates the mouse TMEM16A chloride channel; HEK293 TMEM16A/YFP-H148Q/I152L, iodide quench fluorescence; stronger effect = lower value; B-score at 10 µM; AID 623877; actives 0.3% (n = 340,000);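 active = fluorescence-ratio B-score plate-corrected deviation score at least 3 library SD below zero, with starting fluorescence score within 5 deviations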;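 note: channel opened by trigger with iodide after compound preincubation; score built on the fluorescence ratio of max minus min over baseline; more negative score means more quench and so TMEM16A activation or potentiation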
CRFBP-R2 agonist – CRF-BP/CRF-R2 complex agonism. HEK293 CRF-R2/CRF-BP, calcium dye fluorescence (FLIPR); percent of saturating CRF peptide response. activation, % at 13.2 µM. actives 0.46% (n = 350,000). AID 588473;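 active = activation of at least 50%, plus an integration ratio under a set limit after plate pattern correction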;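 note: plate controls were neutral control wells without compound for no effect and CRF at EC100 for full effect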
TMEM16A reconf – re-confirmation of mouse TMEM16A chloride channel inhibitors. shares compounds with TMEM16A inh. inhibition, % at 10 µM. HEK293 TMEM16A/YFP-H148Q, iodide quench fluorescence; ionomycin added to raise cell calcium. AID 652189. actives 39% (n = 2,300);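 active = mean duplicate percent inhibition, scaled so buffer wells are 0 and the reference blocker 100, over three buffer SD above buffer mean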
HEK293 Ca mobil – alters calcium mobilization in TMEM16A HEK293 cells, counter-screen; shares compounds with TMEM16A inh; TMEM16A/YFP HEK293, Fluo4 calcium mobilization; calcium response (% of ionomycin), % at 10 µM; actives 2% (n = 2,300); AID 652231;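 active = duplicate-averaged calcium signal over 20% of the ionomycin maximum, relative to buffer baseline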;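 note: each well's signal is peak minus trough fluorescence divided by its pre-addition baseline; 0% = buffer wells and 100% = ionomycin wells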
YFP-HEK293 quench – acts in parental YFP-HEK293 cells lacking TMEM16A, counter-screen | iodide YFP quench, ionomycin | 2,300 tested, under 10 active | shares compounds with TMEM16A inh | YFP ratio F(max-min)/F0 at 10 µM;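 active = yellow fluorescent protein signal ratio exceeding the buffer control mean by over 5 SD of those controls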;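 note: ratio is mean of duplicate wells from kinetic YFP trace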
ClC-1 inh – selectivity of TMEM16A inhibitors: inhibition of rat ClC-1 chloride channel | CHO ClC-1-YFP, iodide influx fluorescence quench; iodide control reads 0, buffer control 100 | ratio percent, % at 10 µM | AID 652236 | shares compounds with TMEM16A inh | 2,300 tested, under 10 active;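 active = duplicate-mean ratio percent above the mean of iodide-only control wells, which defines zero, plus 5 of their SD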;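 note: higher percent means stronger block of ClC-1 iodide influx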
* = called active by the depositor.

O=C(NCCC(=O)N1CCN(S(=O)(=O)c2ccc(Cl)cc2)CC1)Nc1ccccc1 was read as Cardiac RTF inh -8, CRFR2-BP antag 8, RTF Ca sens act 1, TMEM16A act inactive and CRFBP-R2 agonist -1.
Screening CCOc1ccc(CN(C)C(=O)[C@H](Cc2ccccc2)NC(=O)OCc2ccccc2)cc1OC returned TMEM16A inh 25*, Cardiac RTF inh -8, CRFR2-BP antag -34, RTF Ca sens act 1, TMEM16A act inactive, CRFBP-R2 agonist 1, TMEM16A reconf inactive, HEK293 Ca mobil inactive, YFP-HEK293 quench -1.1 and ClC-1 inh -7.
Cc1nc(CN(C)C(=O)c2cc(COc3ccc4ncccc4c3)on2)cs1 was read as TMEM16A inh 100*, Cardiac RTF inh -3, CRFR2-BP antag -4, RTF Ca sens act 1, TMEM16A act inactive, CRFBP-R2 agonist 2, TMEM16A reconf 18%*, HEK293 Ca mobil inactive, YFP-HEK293 quench -1 and ClC-1 inh -25.
CCn1ncc(Cl)c1C(=O)Nc1cc([N+](=O)[O-])ccc1OC was read as TMEM16A inh inactive, Cardiac RTF inh 2, CRFR2-BP antag 19, RTF Ca sens act -4, TMEM16A act inactive and CRFBP-R2 agonist -1.
CCN(c1ccccc1)S(=O)(=O)c1cc(C(=O)Nc2cccc(Cl)c2)ccc1F was read as TMEM16A inh 100*, Cardiac RTF inh -4, CRFR2-BP antag -24, RTF Ca sens act 1, TMEM16A act inactive, CRFBP-R2 agonist 2, TMEM16A reconf inactive, HEK293 Ca mobil inactive, YFP-HEK293 quench -1.2 and ClC-1 inh -7.
For COC(=O)CCCn1c(C)cc(C(=O)CCl)c1C the results were TMEM16A inh inactive, Cardiac RTF inh -7, CRFR2-BP antag 21, RTF Ca sens act 3, TMEM16A act inactive and CRFBP-R2 agonist 1.
For Cc1ccc(-n2nnnc2SCc2nnc(-c3ccccc3Br)o2)c(C)c1 the results were TMEM16A inh 100*, Cardiac RTF inh 1, CRFR2-BP antag 87*, RTF Ca sens act 1, TMEM16A act inactive, CRFBP-R2 agonist -1, TMEM16A reconf inactive, HEK293 Ca mobil inactive, YFP-HEK293 quench -1.1 and ClC-1 inh -14.
O=C(CCC1CCCC1)c1c(O)c2ccccc2oc1=O was read as TMEM16A inh 100*, Cardiac RTF inh -3, CRFR2-BP antag 66*, RTF Ca sens act 1, TMEM16A act inactive, CRFBP-R2 agonist 89*, TMEM16A reconf 34%*, HEK293 Ca mobil 58%*, YFP-HEK293 quench -0.94 and ClC-1 inh -38.
Screening Cc1ccccc1NCC(=O)Nc1cc(S(=O)(=O)N2CCCCC2)ccc1C returned Cardiac RTF inh 0, CRFR2-BP antag 5, RTF Ca sens act -1, TMEM16A act inactive and CRFBP-R2 agonist 0.
Screening Cc1c(Cl)cccc1NC(=O)C1NC(=O)CC1c1ccccc1 (configuration not stated) returned TMEM16A inh inactive, Cardiac RTF inh -4, CRFR2-BP antag 6, RTF Ca sens act -2, TMEM16A act inactive and CRFBP-R2 agonist 4.
